This is one part of a sample in which hits are shown more often than they occur.
Pf Dd2 growth: Plasmodium falciparum Dd2 growth inhibition. P. falciparum Dd2 growth, SYBR Green, 72 h. Potency, µM (series often up to 28.9 µM), without a hit: at the highest dose activity, negative = inhibition, actives largely listed as inhibitors. 120,000 compounds, 4.3% hits. AID 1347417; active means well fitted inhibition curve with a large enough effect;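 further: plate controls were DMSO vehicle for no effect and reference drug for full effect; nearly all actives have a fitted effect of over 65% in size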
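Readout: SYBR Green fluorescence, 485 nm excitation, 535 nm emission, after ~16 h lysis at 37C. Before that, Dd2-infected red cells (2.5% hematocrit) grew 72 h with compound, 29 uM top final concentration.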
* = called active by the depositor; i = inactive; [ ] = another dose, or the depositor's remark. Potency means the concentration at half of the fitted maximal effect.

SMILES | Pf Dd2 growth
CN(C)CC(=O)N1Cc2ccccc2CC2(CCN(CC3CCNCC3)C2)C1 (stereo not drawn) | 14%
O=C(Nc1cc(F)cc(F)c1)N1CCCC2(C1)Nc1cccnc1NC2=NC1CCCC1 (stereo not drawn) | -16%[5.79 µM]
C=CCNC(=O)CCc1ccc2c(c1)CN(C(=O)NCC)CCO2 | 18%
Cc1nn(-c2ccccc2)c(C)c1[C@@H]1C=C[C@@H](NC(=O)c2ccco2)C1 | 10µM*
Cc1ccc(NC(=O)C(=O)NCC(c2cccnc2)N2CCN(Cc3ccccc3)CC2)cc1 (stereo not drawn) | 81%[0.594 µM]
Cc1ccc(N(CC(=O)NCc2ccc(F)cc2)S(=O)(=O)c2c(C)nn(C)c2C)cc1 | 0%
CCCCCCN(CCC(=O)NCCC)C(=O)c1ccoc1 | -16%
CN1C(=O)CCC2(CNC(=O)C3CCCC3)CCC=C12 (stereo not drawn) | 4%
O=C(NCC12CC3CC(CC(C3)C1)C2)c1cc2nc(-c3ccc(Cl)cc3)cc(C(F)(F)F)n2n1 | -10%
O=C(c1ccco1)N(Cc1cccnc1)c1nc2c(F)cc(F)cc2s1 | i
CCn1nccc1C(=O)N1C[C@@H](COCC2CC2)[C@H](c2ccncc2)C1 | 2%
N#Cc1ccc(CN2CCC3(COC(=O)N3Cc3ccccc3)C2)cc1 (stereo not drawn) | -5%[44.1 µM]
Cc1ncc(S(C)(=O)=O)c(NCc2nnc3ccccn23)n1 | 8%
Cn1cnc(S(=O)(=O)N2CCC(c3noc(-c4ccncc4)n3)C2)c1 (stereo not drawn) | i[5.79 µM]
O=C1OCC2(CCN(Cc3ccn[nH]3)C2)N1Cc1ccccc1 (stereo not drawn) | -9%[44.1 µM]
CC1=C[C@@H](CNC(=O)c2cnccn2)[C@H](C(C)C)C[C@H]1Cc1nc2ccccc2n1C | 8.9µM*
O=C(NCc1ccccc1)C1CCN(c2ncnc3c2nc2n3CCCCC2)CC1 | 22%
O=C(CC[C@H]1NC(=O)c2ccccc2NC1=O)Nc1nnc(Cc2ccccc2)s1 | -4%
COc1ccc(C(=O)NCC2Cn3cccc3C(=O)N2Cc2ccccc2)cn1 (stereo not drawn) | -25%
Cc1noc(C)c1-c1cnc(Nc2cc(F)cc(N3CCOCC3)c2)c2c1CCO2 | -6%[44.1 µM]
CC1=C(C(=O)Nc2ccc(C)cc2C)C(c2cc(Br)ccc2F)n2ncc(C(=O)Nc3ccc(C)cc3)c2N1 (stereo not drawn) | 0.89µM*
CC1(c2ccccc2)N(Cc2cccnc2)C(=O)OC12CCN(C(=O)c1ccc(Oc3ccccc3)cc1)CC2 (stereo not drawn) | 6.3µM*
Cc1oc2ccn(Cc3cccc(F)c3)c(=O)c2c1C(=O)NCc1ccccc1 | i
COC[C@@H]1CCCN1Cc1cc2ccc(C)cc2nc1-c1ccc(OC)cc1 | 14µM*
CC1=C(C(=O)Nc2ccc(Cl)cc2)C(c2ccccc2F)n2nc(SCc3cccc(Cl)c3)nc2N1 (stereo not drawn) | 36%
SMILES | Pf Dd2 growth
O=C(Cn1ncc2c3ccccc3n(Cc3ccc(Cl)cc3)c2c1=O)NCc1ccccn1 | -22%
COc1ccc2[nH]cc(CCNC(=O)C[C@H]3NC(=O)c4ccccc4NC3=O)c2c1 | -12%
Cc1nn2c(c1-c1ccccc1N1CCCC1)N(C(=O)c1ccc(F)cc1)CCC2 | -25%[44.1 µM]
COc1ccc(NC(=O)N2CC[C@H]3COC(=O)N3c3cc(C)ccc3C2)cc1 | 22%[44.1 µM]
CC(C)(C(=O)O)C1CCOCC1 | 39%
COc1ccc(-c2nnc(C[C@@H]3C[C@@H](C(C)C)[C@H](CO)C=C3C)o2)cc1 | 10µM*
CC(C)CN(CC(C)C)c1nnc(NC(=O)Nc2cccc(C(F)(F)F)c2)s1 | 11µM*
O=C(N[C@@H]1CCN(C(=O)c2ccc(CO)cc2)C[C@H]1O)c1cccnc1 | 17%
Cc1csc(NC(=O)C2c3ccccc3C(=O)N(Cc3ccccc3)C23CCCC3)n1 (stereo not drawn) | 3.5µM*
CC1(c2cccnc2)N(Cc2ccccc2)C(=O)OC12CCN(C(=O)COc1ccccc1)CC2 (stereo not drawn) | 6.3µM*
COCCCNC(=O)c1sc2nc(C)c(C(=O)Nc3ccc(Cl)cc3)c(-c3ccc(Br)cc3)c2c1N | -9%
COc1ccc(NC(=O)N[C@H]2C[C@@H](c3nc(-c4ccc(F)cc4)no3)N(C)C2)cc1 | i
COc1cccc(-c2nn3c(=O)cc(CN4CCN(C(=O)COc5ccccc5C)CC4)nc3s2)c1 | 11µM*
O=C(NCC(c1cccnc1)N1CCOCC1)C(=O)Nc1ccc(F)cc1 (stereo not drawn) | 9%
O=C(c1cccnc1)N1CCC2(CC1)NCCc1c2[nH]c2ccccc12 | -13%
COCCCN1CCc2c(n(Cc3ccccc3)n(-c3ccccc3)c2=O)C1 | 11µM*
Cn1cccc1-c1nc(-c2nnn3c2COC(c2ccccc2Cl)C3)no1 (stereo not drawn) | i
Nc1nc2c(c(NC3CC3)n1)CCN(C(=O)CCCn1cncn1)CC2 | -1%
CCCCn1cc(S(=O)(=O)c2ccc(F)cc2)c(=O)c2ccccc21 | 18%
Cc1cc(N2CCC(N3CCCC(C(=O)NCCc4ccccc4)C3)CC2)ncn1 (stereo not drawn) | i
CO[C@H]1C(=O)N(C(C)C)[C@H]1C1CCN(C(=O)c2cccc(C#N)c2)CC1 | 13%
CN1CCCCC12Cc1ccccc1CN(C(=O)c1ccccc1)C2 (stereo not drawn) | 8.9µM*
CSc1cccc(NC(=O)CN2C(=O)NC3(CCC(C)CC3)C2=O)c1 (stereo not drawn) | i
NC(=O)[C@@H]1C[C@H](Oc2cccnc2)CN1S(=O)(=O)c1ccc2c(c1)OCCO2 | 8%
CC1CCC2(CC1)NC(=O)N(CC(=O)Nc1ccc3c(c1)OCO3)C2=O (stereo not drawn) | i
SMILES | Pf Dd2 growth
Cc1cccc(C)c1-c1nc(C(=O)NCc2ccsc2)n2ccccc12 | 8.9µM*
CC(C)c1ccc(NC(=O)CSC2=Nc3ccccc3C3=NC(CCC(=O)NC4CCCCC4)C(=O)N23)cc1 (stereo not drawn) | 86%
O=C(c1c(F)cccc1F)N1CCC(n2cc(-c3nc(-c4ccccc4)no3)nn2)CC1 | 4%
COc1ccc(NC(=O)c2ccc3c(c2)c(C)c(C)n3Cc2ccc(F)cc2)cc1 | -17%
O=C1NC2(CCCN(Cc3ccc(OC(F)(F)F)cc3)C2)COc2ccccc21 (stereo not drawn) | i
CC1CCc2c(sc(NC(=O)Cc3ccccc3)c2C(=O)Nc2ccc(Cl)cc2)C1 (stereo not drawn) | 10µM*
Cc1cccc(NC(=O)c2ccc3c(c2)N(C)C2CCCCCN2C3=O)c1 (stereo not drawn) | i
Cc1cncc(C(=O)N2CCC3(CC2)CN(C2CCC2)CC3CO)c1 (stereo not drawn) | 9%
CCCCN1C(=O)c2[nH]nc(-c3ccccc3O)c2C1c1cc(Br)c(O)c(OC)c1 (stereo not drawn) | -24%
CN1C(=O)C2(CCN(C(=O)CCC3CCCC3)CC2)c2ccccc21 | 5.6µM*
COC1CCCOC12CCN(C(=O)CCn1c(C)nc3ccccc31)CC2 (stereo not drawn) | -6%
CN(C(=O)Nc1ccc(Cl)cc1)C1CCCc2ccccc21 (stereo not drawn) | -12%[44.1 µM]
Cc1ccc(NC(=O)C2CCCN(S(=O)(=O)c3ccc(F)cc3)C2)cc1 (stereo not drawn) | i
Cc1cc(N)c(-n2cc3c(c2-c2ccc(Br)cc2)c(=O)n(C)c(=O)n3C)cc1C | -18%
CC(=O)N1CCc2nc(-c3ccc(Cl)cc3)nc(-c3ccccc3)c2C1 | -16%
O=C(c1ccccn1)N1CCC12Cc1ccccc1NC2=O (stereo not drawn) | 32%[44.1 µM]
Clc1ccc(CNc2ncnc3onc(-c4ccc(Cl)cc4)c23)cc1 | i
O=C1NC2(CCN(C(=O)c3ccc(F)cc3)CC2)COc2ccccc21 | -12%

Compound activity: PubChem BioAssay, National Center for Advancing Translational Sciences (NCATS)
